What all share (experiment): thermal shift delta Tm vs DMSO control; higher = stronger stabilization (binding)
Common to all, as to conditions: 12.5 µM; protein concentration 2 µM

One assay has as its system LOC_OS01G57100-cb003. The gist of the method: (§1)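 Heating from 25°C to 95°C at 0.05°C/s, fluorescence was recorded for 19.5 μl wells of 2 μM E. coli-expressed, purified rice kinase domain in 100 mM potassium phosphate pH 7.5, 150 mM NaCl, 10% glycerol and 5 × SYPRO Orange with compound in DMSO. Boltzmann fits gave melting temperatures for this differential scanning fluorimetry assay. The shift reported is the mean of three replicates against the DMSO-only protein.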

In a further assay the test system is LOC_OS01G60330-cb001. Summed up: as §1
A further assay deals with LOC_OS01G60700-cb002. The gist of the method: as §1
The test system of another assay is LOC_OS01G63280-cb003. The gist of the method: as §1
The next assay deals with LOC_OS01G67340-cb003. Summed up: as §1
Another assay relates to LOC_OS01G70970-cb002. Summed up: as §1
The next assay has as its system LOC_OS02G07810-cb001. Summed up: as §1
Another assay concerns LOC_OS02G08530-cb003. Summed up: as §1
The subject of the next assay is LOC_OS02G14120-cb001. The gist of the method:
as §1

A further assay deals with LOC_OS02G17970-cb001. The gist of the method: as §1
The next assay deals with LOC_OS02G45750-cb003. Summed up: as §1
The test system of another assay is LOC_OS02G54510-cb004. The gist of the method:
as §1

Another assay relates to LOC_OS03G04050-cb001. The gist of the method:
as §1

The test system of the next assay is LOC_OS03G12390-cb001. Summed up: as §1
Another assay relates to LOC_OS03G27990-cb004. The gist of the method: as §1
In another assay the test system is LOC_OS03G50450-cb001. Summed up:
as §1

Another assay concerns LOC_OS03G50810-cb003. Summed up:
as §1

Another assay has as its system LOC_OS04G35114-cb001. The gist of the method: as §1
For a further assay, the system named is T1, LOC_OS04G38480-cb003.
T1 sequence (whole entry): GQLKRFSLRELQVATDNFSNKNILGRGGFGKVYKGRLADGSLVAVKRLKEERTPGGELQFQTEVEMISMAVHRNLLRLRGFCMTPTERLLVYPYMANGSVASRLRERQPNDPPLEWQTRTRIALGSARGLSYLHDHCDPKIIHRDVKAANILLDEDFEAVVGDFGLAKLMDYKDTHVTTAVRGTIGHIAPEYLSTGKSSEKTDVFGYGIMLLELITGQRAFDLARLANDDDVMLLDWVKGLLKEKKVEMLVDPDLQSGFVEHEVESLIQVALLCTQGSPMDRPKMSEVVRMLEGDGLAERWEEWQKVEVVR
The gist of the method:
as §1

A further assay relates to T2, LOC_OS04G41100-cb001.
T2 sequence (whole entry): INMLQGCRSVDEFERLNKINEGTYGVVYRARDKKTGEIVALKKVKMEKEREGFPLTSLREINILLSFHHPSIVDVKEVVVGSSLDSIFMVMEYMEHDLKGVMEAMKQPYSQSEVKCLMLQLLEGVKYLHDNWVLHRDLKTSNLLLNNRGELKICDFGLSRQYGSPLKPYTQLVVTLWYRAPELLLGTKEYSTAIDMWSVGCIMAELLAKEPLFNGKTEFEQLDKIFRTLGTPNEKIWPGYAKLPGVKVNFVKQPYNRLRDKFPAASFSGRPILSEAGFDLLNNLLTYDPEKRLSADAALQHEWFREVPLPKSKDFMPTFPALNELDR
The gist of the method: as §1

This is an account of results in the supplement of paper PMC9694430.

Molecules are shown by their SMILES.
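Note: purified Escherichia coli-expressed rice kinase domain construct.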

As to `OC1CCC(Oc2cccc3cnc(Nc4ccc5nc[nH]c5c4)nc23)CC1` (stereo not given), the “thermal shift delta Tm” value was 1.84 °C in the assay on LOC_OS01G57100-cb003; 13.9 °C in the assay on LOC_OS01G60330-cb001; -0.02 °C with LOC_OS01G60700-cb002; 4.52 °C with LOC_OS01G63280-cb003; 5.84 °C in the assay with LOC_OS01G67340-cb003; 8.36 °C in the assay with LOC_OS01G70970-cb002. In addition, the “thermal shift delta Tm” value is -0.24 °C with LOC_OS02G07810-cb001; 4.55 °C in the assay on LOC_OS02G08530-cb003; 11.4 °C with LOC_OS02G14120-cb001; 0.06 °C in the assay on LOC_OS02G17970-cb001; 17.1 °C in the assay with LOC_OS02G45750-cb003; 2.66 °C in the assay with LOC_OS02G54510-cb004. In addition, the “thermal shift delta Tm” value in the assay with LOC_OS03G04050-cb001 is 0.39 °C; in the assay on LOC_OS03G12390-cb001, 8.52 °C; with LOC_OS03G27990-cb004, 5.39 °C; with LOC_OS03G50450-cb001, 7.93 °C; in the assay on LOC_OS03G50810-cb003, 7.28 °C; in the assay on LOC_OS04G35114-cb001 it was 7.42 °C. Moreover, the figures for the “thermal shift delta Tm” value in the assay with LOC_OS04G38480-cb003 and in the assay on LOC_OS04G41100-cb001 were 4.8 °C and 5.03 °C, respectively.

Regarding `CCN1C(=O)CNc2ncc(-c3ccc(-c4nc[nH]n4)nc3C)nc21`, the “thermal shift delta Tm” value was 1.53 °C in the assay with LOC_OS01G57100-cb003; 0.57 °C in the assay on LOC_OS01G60330-cb001; 0.53 °C with LOC_OS01G60700-cb002; -0.65 °C with LOC_OS01G63280-cb003; -0.28 °C with LOC_OS01G67340-cb003; 0.01 °C in the assay on LOC_OS01G70970-cb002. Besides, the “thermal shift delta Tm” value is 0.72 °C in the assay on LOC_OS02G07810-cb001; 0.04 °C in the assay on LOC_OS02G08530-cb003; -0.7 °C in the assay on LOC_OS02G14120-cb001; 0.77 °C with LOC_OS02G17970-cb001; 1.71 °C in the assay with LOC_OS02G45750-cb003; -0.29 °C in the assay with LOC_OS02G54510-cb004. The “thermal shift delta Tm” value in the assay with LOC_OS03G04050-cb001 is -0.03 °C; with LOC_OS03G12390-cb001, -0.17 °C; in the assay with LOC_OS03G27990-cb004, -0.12 °C; in the assay with LOC_OS03G50450-cb001 it was -0.24 °C; in the assay with LOC_OS03G50810-cb003, -0.05 °C; in the assay on LOC_OS04G35114-cb001 it was 0.7 °C. Besides, the “thermal shift delta Tm” value with LOC_OS04G38480-cb003 is 0.95 °C; in the assay on LOC_OS04G41100-cb001, -0.13 °C.

In the case of `Cn1cc(-c2ccc3c(c2)CCN3C(=O)Cc2cccc(C(F)(F)F)c2)c2c(N)ncnc21`, the “thermal shift delta Tm” value in the assay with LOC_OS01G57100-cb003 is 1.46 °C; in the assay with LOC_OS01G60330-cb001, -0.42 °C; with LOC_OS01G60700-cb002, 0.15 °C; in the assay on LOC_OS01G63280-cb003 it was 9.43 °C; in the assay on LOC_OS01G67340-cb003 it was 3.52 °C; in the assay with LOC_OS01G70970-cb002, 0.54 °C. The “thermal shift delta Tm” value in the assay with LOC_OS02G07810-cb001 worked out at 0.74 °C; with LOC_OS02G08530-cb003 it was 1.06 °C; in the assay on LOC_OS02G14120-cb001, 3.86 °C; with LOC_OS02G17970-cb001, 0.57 °C; in the assay on LOC_OS02G45750-cb003, 4.4 °C; in the assay on LOC_OS02G54510-cb004, 2.71 °C. The “thermal shift delta Tm” value with LOC_OS03G04050-cb001 is 0.45 °C; in the assay on LOC_OS03G12390-cb001, 0.39 °C; with LOC_OS03G27990-cb004, 0.12 °C; in the assay with LOC_OS03G50450-cb001 it was 0 °C; in the assay on LOC_OS03G50810-cb003, 0.95 °C; in the assay with LOC_OS04G35114-cb001, 2.08 °C. The “thermal shift delta Tm” value in the assay on LOC_OS04G38480-cb003 was 1.08 °C; in the assay on LOC_OS04G41100-cb001, 1.28 °C.

For the compound `CN(C)C/C=C/C(=O)Nc1ccc(C(=O)Nc2cccc(Nc3ncc(Cl)c(-c4c[nH]c5ccccc45)n3)c2)cc1`, the “thermal shift delta Tm” value in the assay with LOC_OS01G57100-cb003 turned out to be 4.58 °C; in the assay with LOC_OS01G60330-cb001, 12.2 °C; in the assay with LOC_OS01G60700-cb002, 2.21 °C; with LOC_OS01G63280-cb003, 1.68 °C; with LOC_OS01G67340-cb003 it was 4.17 °C; in the assay on LOC_OS01G70970-cb002, 11.9 °C. For the same compound, the “thermal shift delta Tm” value in the assay on LOC_OS02G07810-cb001 is 1.36 °C; with LOC_OS02G08530-cb003 it was 5.36 °C; with LOC_OS02G14120-cb001, 10.1 °C; in the assay on LOC_OS02G17970-cb001, 1.88 °C; in the assay on LOC_OS02G45750-cb003, 6.63 °C; in the assay on LOC_OS02G54510-cb004, 2.87 °C. In addition, the “thermal shift delta Tm” value in the assay with LOC_OS03G04050-cb001 was 0.82 °C; in the assay with LOC_OS03G12390-cb001, 10.8 °C; with LOC_OS03G27990-cb004 it was 4.72 °C; in the assay with LOC_OS03G50450-cb001, 5.94 °C; in the assay with LOC_OS03G50810-cb003, 5.98 °C; in the assay with LOC_OS04G35114-cb001, 1.96 °C. Moreover, the “thermal shift delta Tm” value with LOC_OS04G38480-cb003 came out at 4.69 °C; in the assay with LOC_OS04G41100-cb001, 1.76 °C.

As for `N#Cc1c(NC(=O)c2cccc3ccccc23)sc2c1CCCC2` [JNK Inhibitor IX], the “thermal shift delta Tm” value in the assay on LOC_OS01G57100-cb003 was 1.35 °C; in the assay with LOC_OS01G60330-cb001 it was 1.18 °C; in the assay on LOC_OS01G60700-cb002 it was 0.63 °C; with LOC_OS01G63280-cb003, -0.18 °C; in the assay with LOC_OS01G67340-cb003 it was 0.34 °C; in the assay with LOC_OS01G70970-cb002, 0 °C. Besides, the “thermal shift delta Tm” value was 0.12 °C with LOC_OS02G07810-cb001; 0.47 °C with LOC_OS02G08530-cb003; -0.31 °C in the assay with LOC_OS02G14120-cb001; 0.76 °C in the assay on LOC_OS02G17970-cb001; 0.59 °C with LOC_OS02G45750-cb003; -0.12 °C in the assay on LOC_OS02G54510-cb004. The “thermal shift delta Tm” value with LOC_OS03G04050-cb001 is 0.41 °C; in the assay on LOC_OS03G12390-cb001, -0.14 °C; in the assay with LOC_OS03G27990-cb004, 0.23 °C; in the assay with LOC_OS03G50450-cb001 it was 0.19 °C; in the assay on LOC_OS03G50810-cb003, 0.38 °C; in the assay on LOC_OS04G35114-cb001, 0.53 °C. The “thermal shift delta Tm” value in the assay on LOC_OS04G38480-cb003 amounted to 1.73 °C; with LOC_OS04G41100-cb001, 0.46 °C.

In the case of `C=CC(=O)Nc1cccc(Nc2nc(Nc3ccc(N4CCN(C(C)=O)CC4)cc3OC)ncc2C(F)(F)F)c1` [Rociletinib (CO-1686, AVL-301)], the “thermal shift delta Tm” value with LOC_OS01G57100-cb003 was 3.39 °C; in the assay with LOC_OS01G60330-cb001, 1.53 °C; in the assay with LOC_OS01G60700-cb002 it was 1.63 °C; with LOC_OS01G63280-cb003, -0.27 °C; with LOC_OS01G67340-cb003, 0.52 °C; with LOC_OS01G70970-cb002, 1.38 °C. Also, the “thermal shift delta Tm” value in the assay with LOC_OS02G07810-cb001 came to 1 °C; in the assay on LOC_OS02G08530-cb003 it was 5.28 °C; with LOC_OS02G14120-cb001 it was 1.71 °C; with LOC_OS02G17970-cb001 it was 0.49 °C; in the assay on LOC_OS02G45750-cb003, 1.53 °C; in the assay with LOC_OS02G54510-cb004, 0.29 °C. The “thermal shift delta Tm” value in the assay with LOC_OS03G04050-cb001 is 0.43 °C; in the assay on LOC_OS03G12390-cb001 it was 11.1 °C; in the assay on LOC_OS03G27990-cb004 it was 0.66 °C; with LOC_OS03G50450-cb001, 1.7 °C; with LOC_OS03G50810-cb003 it was 2.22 °C; in the assay on LOC_OS04G35114-cb001 it was 2.08 °C. Besides, the “thermal shift delta Tm” value was determined as 0.94 °C in the assay with LOC_OS04G38480-cb003 and 0.4 °C in the assay with LOC_OS04G41100-cb001.
